# Data as given in PubChem BioAssay (NCATS).
# Inconclusive results are not listed. A number with no mark means an inactive call. Calls of active or inactive are those of the source. The call rests on the fitted dose curve; in most records, active means well fitted curve in the direction sought with a large enough effect; inconclusive means small, poorly fitted or top-dose-only effect, or another doubt; inactive means no such curve, though single readings can be large; an effect the other way counts as inactive or inconclusive. Starred links: 1 amine or outer side, 2 acyl side, 3 side chain; linkers in the order of their positions; H or OH if unused. Positions of bridges follow the written chain, without caps; N, C: chain ends. Non-standard residues stand in square brackets, D forms with d. Residues, ends and D or L forms follow the SMILES beside them. Chains are numbered I, II in the order given. *: point of attachment. Actinocin(9to1) = Cc1c2oc3c(C)ccc(C(=O)[*:1])c3nc-2c(C(=O)[*:2])c(N)c1=O; NMeV = CN[CH](C(=O)O)C(C)C; Cbz = O=C(OCc1ccccc1)*; Sar = CNCC(=O)O
# Experiments:
# [1] = NS1 protein of Zika virus - qHTS assay to identify small molecule inhibitors in human HEK 293 cells (AID 1347053); further: nearly all actives have a fitted effect of over 55% in size;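 on activity change, negative = inhibition: series mostly up to about 46 µM; plate controls were infected untreated cells for no effect and uninfected cells for full effect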
# How it was run: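 Following 20 h seeding, HEK 293 cells took compound, then 1 h later ZIKV MR766 (MOI = 0.5). Incubation ran 24 h at 37 C before TR-FRET detection of NS1; a drop in signal indicates inhibition.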
# [2] = qHTS of pediatric cancer cell lines to identify multiple opportunities for drug repurposing: Primary screen for TC32 cells (AID 1347089); further: nearly all actives have a fitted effect of over 60% in size; on activity change, negative = cytotoxic: on the % scale 0 is the no-effect control and ±100 the full control effect
# How it was run: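 A viability screen of TC32 cells was run over 48 h, with primary MIPE doses spanning 0.78 nM–46 µM and NPC doses 0.59 nM–46 µM. ATP luminescence (CellTiter-Glo) served as the read-out.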
# [3] = qHTS of pediatric cancer cell lines to identify multiple opportunities for drug repurposing: Primary screen for DAOY cells (AID 1347090); further: nearly all actives have a fitted effect of over 55% in size;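 on activity change, negative = cytotoxic: series mostly up to about 46 µM; plate controls were DMSO for no effect and bortezomib for full effect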
# How it was run: (§1)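 Cell viability, CellTiter-Glo luminescence; 500-1,000 cells/well, 8- or 11-point titration, 48 h compound exposure at 37 degrees C, 5% CO2. Controls: DMSO neutral, bortezomib 2.3 µM final as positive.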
# [4] = qHTS of pediatric cancer cell lines to identify multiple opportunities for drug repurposing: Primary screen for A673 cells (AID 1347092); further: nearly all actives have a fitted effect of over 45% in size; on activity change, negative = cytotoxic: on the % scale 0 is the no-effect control and ±100 the full control effect
# How it was run: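 Titration-based qHTS on A673 cells: MIPE compounds spanned 11 points (0.78 nM to 46 µM final), NPC compounds 8 points (0.59 nM to 46 µM final). Viability after 48 h was measured by ATP luminescence.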
# [5] = qHTS of pediatric cancer cell lines to identify multiple opportunities for drug repurposing: Primary screen for SK-N-MC cells (AID 1347093);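 on activity change, negative = cytotoxic: series mostly up to about 46 µM; plate controls were DMSO neutral control for no effect and bortezomib for full effect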
# How it was run: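 Metabolically active cells were quantified by ATP-dependent luminescence (CellTiter-Glo, 15 min at room temperature) following 48 h treatment. Cells had been plated at 500-1,000 per well and settled for 5 h beforehand.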
# [6] = qHTS of pediatric cancer cell lines to identify multiple opportunities for drug repurposing: Primary screen for SJ-GBM2 cells (AID 1347091);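 on activity change, negative = cytotoxic: plate controls were DMSO neutral control for no effect and bortezomib for full effect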
# How it was run: as §1
# Potency means the concentration at half of the fitted maximal effect.
compound,measurement,setting,value
Cc1coc2c1C(=O)C(=O)c1c-2ccc2c(C)cccc12,Potency,[1],inactive
same,Potency,[2],inactive
same,Potency,[3],inactive
same,Potency,[4],inactive
same,Potency,[5],inactive
O=c1ccn([C@@H]2O[C@H](CO)[C@H](O)[C@@H]2F)c(=O)[nH]1,Potency,[1],inactive
same,Potency,[2],inactive
same,Potency,[6],inactive
same,Potency,[4],23500 nM (active)
same,Potency,[5],8330 nM (active)
COc1cccc2c1C(=O)c1c(O)c3c(c(O)c1C2=O)C[C@@](O)(C(=O)CO)C[C@H]3O[C@H]1C[C@H](N)[C@H](O)[C@H](C)O1,Potency,[1],332 nM (active)
same,Potency,[2],930 nM (active)
same,Potency,[6],52.6 nM (active)
same,Potency,[4],235 nM (active)
same,Potency,[5],105 nM (active)
C=C1C[C@@]2(O)O[C@@]3(C[C@H]2C(C)C)[C@H](C)CC[C@H]13,Potency,[1],inactive
same,Potency,[2],inactive
same,Potency,[3],inactive
same,Potency,[6],inactive
same,Potency,[5],inactive
O=C1c2cccc(O)c2C(=O)c2c(O)cc(CO)cc21,Potency,[1],inactive
same,Potency,[2],inactive
same,Potency,[6],inactive
same,Potency,[4],inactive
CC(=O)O[C@H]1C[C@@H]2CC[C@H]3[C@H]4C[C@H]([N+]5(C)CCCCC5)[C@@H](OC(C)=O)[C@@]4(C)CC[C@@H]3[C@@]2(C)C[C@H]1N1CCCCC1,Potency,[1],inactive
same,Potency,[2],inactive
same,Potency,[6],inactive
O=C(O)[C@H](CC(=O)N1C[C@@H]2CCCC[C@H]2C1)Cc1ccccc1,Potency,[1],inactive
same,Potency,[3],inactive
same,Potency,[6],inactive
same,Potency,[4],inactive
COc1cc(OC)c(C=CS(=O)(=O)Cc2ccc(OC)c(NCC(=O)O)c2)c(OC)c1,Potency,[1],469 nM (active)
same,Potency,[2],294 nM (active)
same,Potency,[6],166 nM (active)
same,Potency,[5],93.5 nM (active)
"Cc1c2oc3c(C)ccc(C(=O)NC4C(=O)NC(C(C)C)C(=O)N5CCCC5C(=O)N(C)CC(=O)N(C)C(C(C)C)C(=O)OC4C)c3nc-2c(C(=O)NC2C(=O)NC(C(C)C)C(=O)N3CCCC3C(=O)N(C)CC(=O)N(C)C(C(C)C)C(=O)OC2C)c(N)c1=O (centres undefined) (I: TVP[Sar][NMeV] / II: TVP[Sar][NMeV]; ester I:1-I:C, II:1-II:C; linker I:N-II:N via Actinocin(9to1); configuration not given here)",Potency,[1],7430 nM (active)
same,Potency,[2],523 nM (active)
same,Potency,[5],1 nM (active)
C[C@@H](Oc1ccc2[nH]nc(C=Cc3cnn(CCO)c3)c2c1)c1c(Cl)cncc1Cl,Potency,[1],inactive
same,Potency,[2],18600 nM (active)
same,Potency,[6],418 nM (active)
same,Potency,[5],7430 nM (active)
CCN1CCN(C(=O)N[C@H](C(=O)N[C@@H]2C(=O)N3C(C(=O)O)=C(CSc4nnnn4C)CS[C@@H]23)c2ccc(O)cc2)C(=O)C1=O,Potency,[1],inactive
same,"activity change, negative = cytotoxic",[2],13.6% [at 9.17 µM]
same,"activity change, negative = cytotoxic",[6],24.4% [at 9.22 µM]
same,"activity change, negative = cytotoxic",[4],6.36% [at 9.22 µM]
same,"activity change, negative = cytotoxic",[5],-14.8% [at 9.22 µM]
C=CC(=O)Nc1ccc2ncnc(Nc3ccc(OCc4cccc(F)c4)c(Cl)c3)c2c1,Potency,[1],10500 nM (active)
same,Potency,[2],4660 nM (active)
same,Potency,[6],29.6 nM (active)
same,Potency,[4],1 nM (active)
same,Potency,[5],16.6 nM (active)
COc1cc2ncnc(Nc3cccc(Br)c3)c2cc1OC,Potency,[1],inactive
same,Potency,[2],inactive
same,Potency,[6],20900 nM (active)
same,Potency,[4],5.9 nM (active)
same,Potency,[5],11.8 nM (active)
CC(C)N(CC[C@H](c1ccccc1)c1cc(CO)ccc1O)C(C)C,Potency,[1],inactive
same,Potency,[3],inactive
same,Potency,[6],inactive
same,Potency,[4],inactive
CC(C)C[C@H](NC(=O)[C@@H](NC(=O)c1cccc(-c2ccccc2)n1)[C@@H](C)O)B(O)O,Potency,[1],132 nM (active)
same,Potency,[2],466 nM (active)
same,Potency,[6],41.8 nM (active)
same,Potency,[5],23.5 nM (active)
CO[C@@H]1[C@@H](O)[C@H](O)[C@@H](n2c3c(Cl)cccc3c3c4c(c5c6cccc(Cl)c6[nH]c5c32)C(=O)NC4=O)O[C@@H]1CO,Potency,[1],118 nM (active)
same,Potency,[2],294 nM (active)
same,Potency,[6],166 nM (active)
same,Potency,[4],235 nM (active)
same,Potency,[5],66.2 nM (active)
Cc1cncc2cccc(S(=O)(=O)N3CCCN(C(=O)CN)C[C@@H]3C)c12,Potency,[1],inactive
same,Potency,[2],10400 nM (active)
same,Potency,[4],14800 nM (active)
O=C1NC(O)CCN1[C@@H]1O[C@H](CO)[C@H](O)[C@H]1O (some centres undefined),Potency,[1],inactive
same,Potency,[2],inactive
same,Potency,[6],inactive
same,Potency,[4],inactive
same,Potency,[5],inactive
C=CC(=O)N1CCc2ccc(-n3c(=O)ccc4cnc5ccc(-c6cnn(C)c6)cc5c43)cc21,Potency,[1],2960 nM (active)
same,Potency,[2],9300 nM (active)
same,Potency,[6],5900 nM (active)
same,Potency,[4],5900 nM (active)
same,Potency,[5],1480 nM (active)
CN(C)CCN1C(=O)c2cccc3cc(N)cc(c23)C1=O,Potency,[1],inactive
same,Potency,[3],23500 nM (active)
same,Potency,[6],14800 nM (active)
O=C(O)C[C@H](O)C[C@H](O)C=Cc1c(C2CC2)nc2ccccc2c1-c1ccc(F)cc1,Potency,[1],inactive
same,Potency,[2],11700 nM (active)
same,Potency,[6],11800 nM (active)
same,Potency,[5],4690 nM (active)
CC(C)C[C@@H](C=O)NC(=O)[C@H](CC(C)C)NC(=O)[C@H](CC(C)C)NC(=O)OCc1ccccc1 (Cbz-Leu-Leu-Leu-aldehyde),Potency,[1],1660 nM (active)
same,Potency,[2],2340 nM (active)
same,Potency,[6],105 nM (active)
same,Potency,[4],235 nM (active)
same,Potency,[5],83.3 nM (active)
CC(C)(C)[C@H](NC(=O)c1ccc(N)c(Cl)c1)C(=O)N1CCC[C@@H]1C(=O)N[C@H](C#N)CC(=O)O,"activity change, negative = inhibition",[1],0.927% [at 4.81 µM]
same,"activity change, negative = cytotoxic",[2],10.4% [at 4.81 µM]
same,"activity change, negative = cytotoxic",[6],0.43% [at 4.84 µM]
same,Potency,[5],235 nM (active)
